Data taken from PubChem BioAssay (Tox21).
Results filed as inconclusive are left out. A call without a number means that no potency is given here. Activity calls are given as the source filed them. Unless noted, the call rests on the fitted dose curve.

How the values were obtained:
[1] = qHTS assay to identify small molecule agonists of the sonic hedgehog signaling (Shh) pathway (AID 1259368);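 further: NIH/3T3-derived 3T3Gli1-Luc cells carrying a stable Gli1-driven firefly luciferase reporter; series mostly up to about 92 µM; nearly all actives have a fitted effect of over 15% in size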
Outline: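 NIH/3T3-derived 3T3Gli1-Luc cells with stably integrated Gli1-driven firefly luciferase, 2,000 cells/well, compounds added after 4 hr. Incubated 24 hr at 37C, 5% CO2; luminescence read after 30 min with luciferase reagent at room temperature.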

[2] = qHTS assay to identify small molecule antagonists of the sonic hedgehog signaling (Shh) pathway (AID 1259369); further: nearly all actives have a fitted effect of over 45% in size; further: potency means the concentration at half of the fitted maximal effect
Outline: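 NIH/3T3-derived Gli1-Luc reporter cells plated 4 h, dosed with compound, then stimulated with conditioned medium for 24 h at 37 C. Firefly luciferase luminescence read after 30 min with detection reagent at room temperature.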

[3] = target: Estrogen receptor beta (Homo sapiens) (UniProt Q92731); assay: qHTS assay to identify small molecule agonists of the estrogen receptor beta (ER-beta) signaling pathway (AID 1259377; active means well fitted activation curve with a large enough effect in the signal ratio in the repeat runs, not every such curve was filed as active; the % refers to the signal ratio)
Outline: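 Beta-lactamase reporter readout: fluorescence of LiveBLAzer B/G FRET substrate after 2 h at room temperature, following 16 h compound treatment of ER-beta-UAS-bla HEK293T cells at 37C in 2% charcoal-stripped FBS medium.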

[4] = target: Estrogen receptor beta (Homo sapiens) (UniProt Q92731); assay: qHTS assay to identify small molecule antagonists of the estrogen receptor beta (ER-beta) signaling pathway (AID 1259378; active means well fitted inhibition curve with a large enough effect in the signal ratio in the repeat runs, not every such curve was filed as active; the % refers to the signal ratio; further: potency means the concentration at half of the fitted maximal effect)
Outline: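 Antagonist mode: compounds added to beta-lactamase reporter HEK293T ER-beta-UAS cells stimulated with E2 (1nM final), 16 hr at 37C. LiveBLAzer B/G FRET substrate, 2 hours room temperature, fluorescence read-out.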

[5] = qHTS assay to identify small molecule agonists of the androgen receptor (AR) signaling pathway in the presence of an antagonist - cell viability counter screen (AID 1259379; active means well fitted curve in the direction sought with a large enough effect in the repeat runs; an effect the other way counts as inactive or inconclusive; further: nearly all actives have a fitted effect of over 25% in size; further: potency means the concentration at half of the fitted maximal effect)
Outline: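 MDA-kb2 cells (MMTV-luciferase, AR/GR), 3,000/well, 5 h attachment, then 3.0 µM nilutamide (final) and compounds at 15 concentrations. Viability by CellTiter-Fluor fluorescence after 16 h at 37 °C, 0% CO2, in the reporter wells.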

[6] = qHTS assay to identify small molecule agonists of the estrogen receptor beta (ER-beta) signaling pathway - cell viability counter screen (AID 1259380; active means well fitted curve in the direction sought with a large enough effect in the repeat runs; an effect the other way counts as inactive or inconclusive; further: nearly all actives have a fitted effect of over 30% in size; further: potency means the concentration at half of the fitted maximal effect)
Outline: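 ER-beta-UAS-bla HEK293T cells in medium with 2% charcoal-stripped FBS, pre-incubated 6 hr, then treated 16 hr at 37C. Cytotoxicity read in the same wells by CellTiter-Glo luminescence after 30 min at room temperature.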

[7] = target: Androgen receptor (Homo sapiens) (UniProt P10275); assay: qHTS assay to identify small molecule agonists of the androgen receptor (AR) signaling pathway in the presence of an antagonist (AID 1259381); further: nearly all actives have a fitted effect of over 15% in size
Outline: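 MDA-kb2 cells carrying MMTV-luciferase (AR/GR responsive), 3,000 cells/well, co-treated with 3.0 uM nilutamide final. Compounds at 15 concentrations, 16 hr at 37C without CO2. Luciferase luminescence read after 30 min with ONE-Glo.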

[8] = qHTS assay to identify small molecule antagonists of the estrogen receptor beta (ER-beta) signaling pathway - cell viability counter screen (AID 1259382; active means well fitted curve in the direction sought with a large enough effect in the repeat runs; an effect the other way counts as inactive or inconclusive;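 further: HEK293T cells carrying ER-beta-UAS-bla reporter stimulated with estradiol; series mostly up to about 92 µM; nearly all actives have a fitted effect of over 55% in size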)
Outline: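 ER-beta-UAS-bla HEK293T cells in 2% charcoal-stripped FBS medium, treated with compound plus 1 nM 17-beta-estradiol for 16 h at 37C. Viability read by CellTiter-Glo luminescence after 30 min at room temperature in the same wells.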

[9] = target: Estrogen receptor (Homo sapiens) (UniProt P03372); assay: qHTS assay to identify small molecule agonists of the estrogen receptor alpha (ER-alpha) signaling pathway in the presence of an antagonist (AID 1259383); further: top concentration of the series differs between compounds; nearly all actives have a fitted effect of over 15% in size
Outline: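 VM7Luc4E2 cells express endogenous full-length ER-alpha with an ERE-luciferase reporter and were hormone-deprived for 5 days. Compounds at 15 concentrations were added with 10.0nM ICI-182,780 for 22hr at 37C. Luminescence was read with ONE-Glo.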

[10] = qHTS assay to identify small molecule agonists or antagonists of the thyroid stimulating hormone receptor (TSHR) signaling pathway - wild type cell line counter screen (AID 1259384)
Outline: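 Counter screen in untransfected Hek293: compounds (15-point titration, triplicate) plus phosphodiesterase inhibitor Ro20-1724 added after 18 h plating; 30 min RT. Intracellular cAMP via competitive d2/cryptate immunoassay, 1 h incubation.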

Chain of Estrogen receptor (Homo sapiens) (P03372 whole entry, looked up): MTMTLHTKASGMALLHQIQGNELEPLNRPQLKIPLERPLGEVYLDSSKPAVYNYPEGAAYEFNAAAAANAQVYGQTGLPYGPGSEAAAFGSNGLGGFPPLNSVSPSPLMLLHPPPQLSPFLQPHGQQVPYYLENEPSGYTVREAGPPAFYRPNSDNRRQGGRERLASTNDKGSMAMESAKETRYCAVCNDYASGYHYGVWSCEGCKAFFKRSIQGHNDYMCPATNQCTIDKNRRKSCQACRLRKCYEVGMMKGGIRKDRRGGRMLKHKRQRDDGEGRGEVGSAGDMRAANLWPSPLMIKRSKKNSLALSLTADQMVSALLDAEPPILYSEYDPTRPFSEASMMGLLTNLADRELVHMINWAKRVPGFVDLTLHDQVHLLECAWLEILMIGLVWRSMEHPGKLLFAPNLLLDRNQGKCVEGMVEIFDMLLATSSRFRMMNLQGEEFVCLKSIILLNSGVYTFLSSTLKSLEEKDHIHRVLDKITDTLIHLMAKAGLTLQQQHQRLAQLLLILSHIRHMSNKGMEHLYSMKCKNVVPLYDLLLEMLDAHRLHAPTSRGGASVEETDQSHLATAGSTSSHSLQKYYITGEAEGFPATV
Chain of Androgen receptor (Homo sapiens) (P10275 whole entry, looked up): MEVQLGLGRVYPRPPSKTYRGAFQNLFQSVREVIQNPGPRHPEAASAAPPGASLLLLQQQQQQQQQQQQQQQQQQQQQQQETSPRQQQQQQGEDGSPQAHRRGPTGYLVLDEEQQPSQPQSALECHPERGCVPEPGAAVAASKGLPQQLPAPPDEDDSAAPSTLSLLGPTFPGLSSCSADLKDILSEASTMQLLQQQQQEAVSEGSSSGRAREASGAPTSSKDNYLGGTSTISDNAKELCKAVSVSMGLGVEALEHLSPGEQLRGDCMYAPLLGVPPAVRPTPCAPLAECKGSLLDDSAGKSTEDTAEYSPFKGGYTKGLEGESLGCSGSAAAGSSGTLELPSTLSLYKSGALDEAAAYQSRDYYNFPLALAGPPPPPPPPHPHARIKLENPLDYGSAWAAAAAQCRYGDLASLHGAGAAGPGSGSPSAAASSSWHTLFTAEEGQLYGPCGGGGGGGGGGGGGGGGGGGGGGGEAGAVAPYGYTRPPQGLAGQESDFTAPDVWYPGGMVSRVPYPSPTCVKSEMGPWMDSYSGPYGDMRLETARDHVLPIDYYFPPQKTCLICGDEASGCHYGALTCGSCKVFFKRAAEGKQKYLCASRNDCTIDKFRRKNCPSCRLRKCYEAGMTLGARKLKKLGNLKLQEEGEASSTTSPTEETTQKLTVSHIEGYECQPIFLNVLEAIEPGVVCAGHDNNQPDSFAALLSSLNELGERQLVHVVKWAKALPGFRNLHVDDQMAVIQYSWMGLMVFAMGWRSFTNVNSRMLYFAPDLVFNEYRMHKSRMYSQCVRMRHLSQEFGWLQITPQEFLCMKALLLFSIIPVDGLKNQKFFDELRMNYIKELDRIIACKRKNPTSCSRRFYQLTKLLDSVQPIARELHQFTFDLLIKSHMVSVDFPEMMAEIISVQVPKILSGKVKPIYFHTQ
Chain of Estrogen receptor beta (Homo sapiens) (Q92731 whole entry, looked up): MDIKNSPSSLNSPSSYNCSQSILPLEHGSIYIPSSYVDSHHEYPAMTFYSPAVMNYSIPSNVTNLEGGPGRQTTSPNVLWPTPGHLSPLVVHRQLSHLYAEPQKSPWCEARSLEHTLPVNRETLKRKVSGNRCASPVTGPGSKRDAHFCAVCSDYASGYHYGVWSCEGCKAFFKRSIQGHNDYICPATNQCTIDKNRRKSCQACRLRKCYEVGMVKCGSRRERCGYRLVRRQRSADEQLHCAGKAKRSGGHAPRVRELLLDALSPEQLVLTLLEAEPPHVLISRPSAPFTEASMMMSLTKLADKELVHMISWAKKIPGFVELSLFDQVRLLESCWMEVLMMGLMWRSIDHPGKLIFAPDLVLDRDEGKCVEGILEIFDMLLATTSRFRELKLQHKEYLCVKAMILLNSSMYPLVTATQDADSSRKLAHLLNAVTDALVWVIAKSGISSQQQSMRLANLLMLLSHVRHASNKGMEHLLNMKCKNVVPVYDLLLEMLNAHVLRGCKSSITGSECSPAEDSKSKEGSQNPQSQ

Row | SMILES | Potency [1] | Potency [2] | Potency [3] | Potency [4] | Potency [5] | Potency [6] | Potency [7] | Potency [8] | Potency [9] | outcome [10]
1 | O=C(CBr)Nc1ccc(Cl)cc1C(=O)c1ccccc1F | inactive | inactive | inactive | inactive | inactive | inactive | inactive | inactive | inactive | inactive
2 | CCCCCC[N+](=O)[O-] | inactive | inactive | inactive | inactive | inactive | inactive | inactive | inactive | – | inactive
3 | CCO[C@H]1O[C@@H]2OC3(C)CC[C@H]4[C@H](C)CC[C@@H]([C@H]1C)[C@@]24OO3 | inactive | inactive | inactive | inactive | inactive | inactive | inactive | inactive | inactive | –
4 | COC(C)(C)CCC[C@H](C)C/C=C/C(C)=C/C(=O)OC(C)C | inactive | inactive | inactive | inactive | inactive | inactive | inactive | inactive | – | –
5 | C#CCOC(C(=O)OCCN(C)C)(c1ccccc1)c1ccccc1 | inactive | inactive | inactive | inactive | inactive | inactive | – | inactive | – | –
6 | c1ccc(C2CC2)c(OCC2=NCCN2)c1 | inactive | inactive | inactive | inactive | inactive | inactive | inactive | inactive | inactive | –
7 | Cc1ccc2ccccc2c1 | inactive | inactive | inactive | inactive | inactive | inactive | inactive | inactive | inactive | inactive
8 | Cc1cc(=O)[nH]o1 | inactive | inactive | inactive | inactive | inactive | inactive | inactive | inactive | inactive | inactive
9 | CC1C(=O)C[C@]2(C(C)C)C[C@H]12 (stereo partly drawn) | inactive | inactive | inactive | inactive | inactive | inactive | – | inactive | – | –
10 | CCCN(CCCl)c1c([N+](=O)[O-])cc(C(F)(F)F)cc1[N+](=O)[O-] | inactive | inactive | inactive | inactive | inactive | inactive | – | inactive | inactive | –
11 | Clc1cc(C(Cl)(Cl)Cl)cnc1Cl | inactive | inactive | inactive | inactive | 24.3 µM (active) | inactive | – | inactive | inactive | inactive
12 | C[N+](C)(C)CCCl | inactive | inactive | inactive | inactive | inactive | inactive | inactive | inactive | inactive | inactive
13 | CCOP(=S)(OCC)SCSCC | inactive | inactive | inactive | inactive | inactive | inactive | – | inactive | inactive | inactive
14 | Cc1ccccc1CCl | inactive | inactive | inactive | inactive | inactive | inactive | – | inactive | – | –
15 | CCCCC(O)(Cn1cncn1)c1ccc(Cl)cc1Cl (stereo not drawn) | inactive | 19.3 µM (active) | inactive | 48.5 µM (active) | inactive | 68.5 µM (active) | inactive | – | inactive | inactive
16 | Brc1ccccc1 | inactive | inactive | inactive | inactive | inactive | inactive | inactive | inactive | inactive | –
17 | CCOP(=S)(Oc1ccc([N+](=O)[O-])cc1)c1ccccc1 (stereo not drawn) | inactive | inactive | inactive | inactive | inactive | inactive | – | inactive | inactive | –
18 | c1ccc(CN2CCNCC2)cc1 | inactive | inactive | inactive | inactive | inactive | inactive | – | inactive | – | –
19 | NC(=O)CI | inactive | inactive | inactive | inactive | inactive | inactive | – | inactive | inactive | –
20 | ClCCCCBr | inactive | inactive | inactive | inactive | inactive | inactive | – | inactive | – | –
21 | COC(=O)C(Br)CBr (stereo not drawn) | inactive | inactive | inactive | inactive | inactive | inactive | – | inactive | inactive | –
22 | O=[N+]([O-])c1ccccc1CCl | inactive | inactive | inactive | inactive | inactive | inactive | – | inactive | inactive | inactive
23 | [O-][Cl+]O | inactive | inactive | inactive | inactive | inactive | inactive | – | inactive | inactive | –
24 | ClCc1cccc(Cl)c1 | inactive | inactive | inactive | inactive | inactive | inactive | inactive | inactive | inactive | –
25 | CC(=O)[C@H]1CC[C@H]2[C@@H]3CC[C@H]4C[C@](C)(O)CC[C@]4(C)[C@H]3CC[C@]12C | inactive | inactive | inactive | 2.11 µM (active) | inactive | inactive | – | inactive | inactive | inactive
